In the library only some 11% were active in any assay of this set; here they are far more common.
ALDH1A1 block: qHTS Assay for Inhibitors of Aldehyde Dehydrogenase 1 (ALDH1A1); actives 7.3% (n = 220,000); Aldehyde dehydrogenase 1A1 (Homo sapiens), P00352; Potency, µM (series often up to 75.3 µM), for inactives: top-dose activity, negative = inhibition, most hits filed as inhibitors; AID 1030, 2008; Purified ALDH1A1, NADH fluorescence, propionaldehyde substrate;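 further: potency means the concentration at half of the fitted maximal effect; plate controls were no enzyme wells and a reference inhibitor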
GoLoco inh red: qHTS Assay for Inhibitors of RGS12 GoLoco Motif Activity (Red Fluorophore). Guanine nucleotide-binding protein G(i) subunit alpha-1 (Homo sapiens), P63096. Gai1:RGS12 GoLoco peptide FP, rhodamine, 10 min. Potency, µM (doses to about 61.6 µM), for the others: at the top dose activity, negative = inhibition, most hits filed as inhibitors. actives 0.44% (n = 230,000); active means well fitted inhibition curve with a large enough effect, not every such curve was filed as active; inactive means no such curve, though single readings can be large or run the other way; further: potency means the concentration at half of the fitted maximal effect; on the % scale 0 is the no-effect control and ±100 the full control effect; nearly all actives have a fitted effect of over 30% in size
Target sequence (P63096 whole entry, looked up): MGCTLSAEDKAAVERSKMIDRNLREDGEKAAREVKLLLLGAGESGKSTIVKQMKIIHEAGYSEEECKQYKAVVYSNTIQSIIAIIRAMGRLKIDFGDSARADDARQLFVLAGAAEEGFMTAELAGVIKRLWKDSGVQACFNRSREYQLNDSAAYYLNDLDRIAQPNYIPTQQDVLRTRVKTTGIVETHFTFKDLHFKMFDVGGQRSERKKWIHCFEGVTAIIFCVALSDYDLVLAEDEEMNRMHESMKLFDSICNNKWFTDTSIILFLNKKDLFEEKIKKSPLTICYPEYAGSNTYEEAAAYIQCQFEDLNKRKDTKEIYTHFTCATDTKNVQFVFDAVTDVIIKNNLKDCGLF
HPGD inh: qHTS Assay for Inhibitors of HPGD (15-Hydroxyprostaglandin Dehydrogenase); purified HPGD, NADH fluorescence kinetic, PGE2 substrate; Potency, µM, inactives show at the top dose activity change, negative = inhibition, actives largely listed as inhibitors; actives 4.3% (n = 150,000); further: potency means the concentration at half of the fitted maximal effect; on the % scale 0 is the no-effect control and ±100 the full control effect
Target sequence (P15428 whole entry, looked up): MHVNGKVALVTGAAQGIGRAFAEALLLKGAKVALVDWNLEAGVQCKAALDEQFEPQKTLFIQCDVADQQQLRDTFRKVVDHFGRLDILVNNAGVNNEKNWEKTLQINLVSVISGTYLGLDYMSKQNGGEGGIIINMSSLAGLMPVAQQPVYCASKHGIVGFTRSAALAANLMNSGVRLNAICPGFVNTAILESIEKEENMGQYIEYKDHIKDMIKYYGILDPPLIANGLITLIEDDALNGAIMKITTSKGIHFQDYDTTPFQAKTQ
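NADH formation kinetics: reaction with 30 uM PGE2 and 1 mM NAD+ (final), 20 nM enzyme, Tris-HCl pH 8 with Tween 20, after 15 min compound preincubation at room temperature. Fluorescence change, last versus first of five reads.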
HTT ATP protect: qHTS Multiplex Assay to Identify Dual Action Probes in a Cell Model of Huntington: Cytoprotection (ATP). Potency, µM (series often up to 56.4 µM), inactives show cytoprotection (ATP increase), most hits filed as activators. actives 0.14% (n = 230,000). PC12 HTT-Q103 induced, cytoprotection, ATP luminescence, 40 h; active means well fitted curve in the direction sought with a large enough effect; inconclusive means small, poorly fitted or top-dose-only effect, or another doubt; inactive means no such curve, though single readings can be large; an effect the other way counts as inactive or inconclusive; further: potency means the concentration at half of the fitted maximal effect; % of control where 0% means no effect; nearly all actives have a fitted effect of over 45% in size
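Compounds added alongside 100 nM tebufenozide, which induces toxic Q103 huntingtin exon 1-GFP in stable PC12 cells; surviving cells quantified by luminescent ATP measurement. Medium: phenol red-free DMEM, 5% equine and 5% calf serum.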
PNC inhibitor: High Content Assay for Compounds that inhibit the Assembly of the Perinucleolar Compartment. PC3M PTB-GFP, PNC prevalence imaging, 16 h; hits give low values. AID 2417, 2010. activity change (PNC), negative = inhibition, % at 10 µM. actives 3.1% (n = 140,000);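 active means readout at or below -70, meaning at least 70% loss of cells showing the perinucleolar compartment, a nuclear body marking cancer cells; inconclusive means readout between -30 and a set limit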;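 further: plate controls were DMSO wells for no effect and camptothecin positive control wells for full effect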
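Read-out is percentage of cells bearing a perinucleolar compartment, from automated 20x imaging of fixed, Hoechst-stained PC3M PTB-GFP cells. Cells were seeded 4 h, then exposed 16 h to compound (23 nl of library stock) in duplicate plates.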
HttQ103 aggreg: qHTS Multiplex Assay to Identify Dual Action Probes in a Cell Model of Huntington: Aggregate Formation (GFP) | PC12 HttQ103-GFP aggregates, Acumen cytometry, 40 h | Potency, µM (doses to about 46.1 µM), for the others: at the top dose activity change, negative = inhibition, usual class: inhibitors | actives 1.1% (n = 220,000) | AID 1688, 2009; active means well fitted curve in the direction sought with a large enough effect; inconclusive means small, poorly fitted or top-dose-only effect, or another doubt; inactive means no such curve, though single readings can be large; an effect the other way counts as inactive or inconclusive; further: potency means the concentration at half of the fitted maximal effect; on the % scale 0 is the no-effect control and ±100 the full control effect; nearly all actives have a fitted effect of over 60% in size
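Compounds (qHTS titration) were added to PC12 cells expressing an ecdysone-driven HTT exon 1 Q103–GFP fusion after induction with 100 nM tebufenozide. Aggregate formation was measured as GFP objects in cell lysates.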
* marks the source's active call; other numbers are inactive results; ? = inconclusive; nt = not tested or not shown; [ ] = remark or other dose. Unless noted, the call rests on the fitted dose curve; in most records, active means well fitted inhibition curve with a large enough effect (not every such curve was filed as active); inconclusive means small, poorly fitted or top-dose-only effect, or another doubt; inactive means no such curve, though single readings can be large or run the other way.

SMILES	ALDH1A1 block	GoLoco inh red	HPGD inh	HTT ATP protect	PNC inhibitor	HttQ103 aggreg
O=C(/C=C/c1ccccc1)NC1CCCc2ccccc21 (centres undefined)	11%	1%	nt	-49%	nt	8%
CCNc1ccc(S(=O)(=O)N(C)C)cc1NCC(=O)Nc1ccccc1Cl	8.9µM*	13%	nt	nt	nt	-21%
O=C(Oc1ccccc1)N1CCC2(CCCN(c3ccccc3)C2)CC1	1%	23%	-9%	?	nt	nt
CN(C)c1ccc(C2/C(=C(/O)c3ccccc3)C(=O)C(=O)N2CCCC(=O)O)cc1 (centres undefined)	nt	-15%	nt	0%[10 µM]	nt	-28%[9.22 µM]
O=C(Nc1cccnc1)c1ccc(N2CCCC2)c([N+](=O)[O-])c1	7.9µM*	13%	nt	-58%	nt	2%
O=C(CSc1ccc(-c2ccc(F)cc2)nn1)N1CCOCC1	0%	7%	nt	-37%	nt	-9%
CCOC(=O)C1=C(C)NC(=S)NC1c1cc(C)sc1C (centres undefined)	40µM*	10%	nt	nt	nt	-26%
CN1c2ccccc2-c2nc3ccccc3n2C1c1cccs1 (centres undefined)	?	9%	?	nt	?	22%
O=C(NNC(=S)Nc1ccccc1Cl)c1ccncc1	nt	3%	nt	-6%[10 µM]	nt	3%[9.22 µM]
Cc1ccc2cccc(OC(=O)/C=C\c3ccccc3)c2n1	-3%	10%	nt	3.2µM*	nt	10%[9.22 µM]
CN(C)c1ccc(CN(C(=O)c2ccco2)C2CCS(=O)(=O)C2)cc1 (centres undefined)	7.1µM*	-24%	-11%	-18%[0.074 µM]	?	10%
NC(=O)CSc1nnc2n(-c3ccccc3)c(=O)c3c4c(sc3n12)CCCCC4	?	9%	-1%	-29%	-81*	12%
O=C(Oc1nsnc1N1CCOCC1)N1CCOCC1	-3%	12%	-12%	-23%	10	3%
Cc1[nH]nc2c1C(c1ccccc1F)CC(=O)N2 (centres undefined)	22µM*	-12%	-18%	-31%	-106*	-29%
O=C(NCC(c1ccc(F)cc1)N1CCOCC1)c1ccc(C(=O)c2ccccc2)cc1 (centres undefined)	nt	4%	nt	2%[10 µM]	nt	-15%[9.22 µM]
CCCSS/C(CCO)=C(/C)N(C=O)Cc1cnc(C)nc1N	nt	nt	nt	-19%	nt	-13%
CN1CCN(c2nc(-c3cccc(C#N)c3)nc3ccccc23)CC1	-1%	-10%	-6%	-11%	nt	nt
Cc1cc(C)n(C(=O)CNC(=O)CCc2ccccc2)n1	5%	-16%	16µM*	10%	?	24%
c1ccc2c(NCCN3CCOCC3)nc(-c3ccc4c(c3)OCO4)nc2c1	1%	11%	nt	-63%	nt	nt
S=C(Nc1ccc2cn[nH]c2c1)Nc1ccccc1Cl	14µM*	-6%	-15%	nt	?	30%
CC(C)C[C@@H](CC(=O)N[C@H](CC(=O)N[C@@H]1CCNC[C@H]1C(=O)N[C@H](CC(=O)N[C@@H](CCC(=O)O)CC(=O)O)CC(C)C)C(C)C)NC(=O)[C@@H]1CCCC[C@H]1N	?	-1%	-3%	-15%[1.9 µM]	nt	nt
COC(=O)[C@@]1(Cc2ccc(F)cc2)[C@H]2c3cc(C(=O)N4CCCC4)n(CCc4ccccn4)c3C[C@H]2CN1C(=O)c1ccccc1	14%	3%	1%	27%	-97*	20%
CCc1nnc(NC(=O)CCNC(=O)c2ccccc2Cl)s1	2%	1%	nt	-22%	nt	15%
C=CCn1c(SCC(=O)Nc2ccc(F)cc2)nc2cc(C(=O)O)ccc2c1=O	-15%	4%	nt	-13%	nt	-4%
O=C(c1ccccc1)C1O[C@H]1c1ccccc1 (some centres undefined)	0%	7%	-8%	-51%	nt	nt
SMILES	ALDH1A1 block	GoLoco inh red	HPGD inh	HTT ATP protect	PNC inhibitor	HttQ103 aggreg
CN(C)c1ccc(-c2noc(C3CCN(S(=O)(=O)c4cccc(Cl)c4)CC3)n2)cc1	?	11%	?	-6%	32	-12%
CCN(CC)c1ccc(NC2=C(Cl)C(=O)c3ccccc3C2=O)cc1	10µM*	7.9µM*	7.9µM*	nt	?	?
COc1ccc(CCN2C(=O)C3C4CCC(C4=C(C)C)C3C2=O)cc1OC (centres undefined)	13µM*	2%	-7%	12%[10 µM]	26	1%
Cc1nn(Cc2cccc(C(=O)Nc3ccn(Cc4ccccc4F)n3)c2)c(C)c1[N+](=O)[O-]	1%	-5%	-2%	4%	24	10%
Cc1cc(C)nc(NS(=O)(=O)c2ccc(NC(=O)c3ccc(N4C(=O)CCC4=O)cc3)cc2)n1	-2%	23%	0%	-1%[10 µM]	-102*	25%
CS(=O)(=O)c1ccc2nc(NC(=O)CCC(=O)c3cccs3)sc2c1	-20%	24%	-10%	-12%[10 µM]	-23	0.79µM*
O=C(c1cnccn1)N1CCC2(CC1)CCN(c1ccccc1)CC2	-4%	-2%	-1%	7%	nt	nt
Cc1ccc(N2C(=O)[C@@H]3[C@H](C2=O)C2c4ccccc4C=CN2[C@@H]3C(=O)c2ccco2)cc1 (some centres undefined)	4.5µM*	118%	32µM*	-10%	-7	14%
O=C(NCc1cccnc1)c1sc2cc(Cl)ccc2c1Cl	2%	8%	?	-15%	?	-15%
CCCCOC(=O)C1=C(C)Nc2nnnn2C1c1ccccc1Cl (centres undefined)	0.45µM*	3%	-8%	8%	-7	-17%
CCOC(=O)c1ncc2[nH]c3cccc(OC(C)C)c3c2c1C	-5%	19%	-16%	1%	nt	nt
CC(C)(C)Nc1nc(OCC(F)(F)F)nc(OCC(F)(F)F)n1	4%	1%	-3%	-35%[10 µM]	-107*	-4%
CC1CCN(c2nc(Cl)nc(Nc3ccc([N+](=O)[O-])cc3)n2)CC1	16µM*	7%	-20%	nt	33	-23%
O=C(NCc1ccc2c(c1)OCO2)c1cccc(Cl)c1	-5%	-1%	3.5µM*	-8%[10 µM]	-28	-7%[9.22 µM]
Cc1cc(Br)ccc1OCC(=O)NNC(=O)C(=O)Nc1ccccc1	15%	8%	nt	5%[10 µM]	nt	5%[9.22 µM]
CC(=O)Nc1ccc(Nc2c3c4c(cccc4n(C)c2=O)C(=O)c2ccccc2-3)cc1	-2%	14µM*	-23%	-5%[10 µM]	0	-29%
O=c1cc(-c2ccccc2Cl)oc2ccc([N+](=O)[O-])c(O)c12	14%	6%[88.7 µM]	11µM*	?	43	?
CC1CC(C)C[N+](=C2C=C(N3CCCC3)CC(C)(C)C2)C1 (centres undefined)	-4%	-18%	nt	-58%[10 µM]	nt	?
O=C1OCCC1Sc1nnc(-c2ccc(Br)cc2)o1 (centres undefined)	-7%	1%	-6%	-31%	37	-13%
O=C1CC(c2ccc(F)cc2)Cc2nc(N3CCOCC3)ncc21 (centres undefined)	28µM*	-5%	-21%	-35%	-1	-5%

High-throughput results as filed in PubChem BioAssay.
